From the supplement of paper PMC6555819

tested on: RARb homodimer (NR concentration 270 nM); assay: PBM binding z-score (relative to random genomic background probes); higher = stronger binding; sequences stand for … in GC…GCGATTGACAGCGTAGAATGAAGG
Summary of the method: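 For binding z-scores, the reference was random background probes on custom Agilent 4×180K protein-binding microarrays. These arrays were incubated 1 h with ligand-free nuclear receptor dimers in PBS pH 7.4, 2% milk, 0.02% Triton X-100, 1 mM DTT, 0.2 mg/mL BSA and 0.4 mg/ml salmon testes DNA. Fluorescence was scanned after antibody detection of each partner (one per run) and regression-normalized.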

Sequence | PBM binding z-score
AATACAGGGTCATCGTAGGCCAGAGTTCGCACAG | 3.88
CCTATTAGTTGACCATAAGGGAAACCGAAGCTCG | 0.512
CCGAGCAGGCCAGGGTCACTCAAGCATTTCGCTT | 2.91
CTCGAAAGGTCGTGCTCAGGTGTGTATACCAAAC | 2.72
CCTCGGAGGACAACACGAGGTCAGAGCTGCCAGA | 3.53
TCTGCTAGGTCAGTTGGTCAGCAAACGAGCTGCC | 2.52
GCATATAGGTAATACAAGGTGAAAGTACGATTGT | 0.886
ATCTCTAGGTACAAGTTCAGTGAATCCCGAGGAT | 1.52
ATCGAAAGATCGAAGGTGAGTATACCCACCCGAA | -0.186
CCTAGCAGGCCAATCTGGGTCACTGAAGGCTTGA | 2.38
CCAGACAGGTGAAAGGTAACTCATTCTGGTACGC | 0.992
ATCTCTAGGTAACACTCAGTTCAGTGAAGAACGC | 1.27
ACTTACGGGTCAAAGAGGTTATAGCACGCGTATA | 3.42
CCTATTAGTTGACGATAAGGGCAACCGAAGCTCG | 1.43
GCTTACGGGTCAAAGGATATAGCATGAATAGAAT | 2.26
ACAGACAGCTGATGAAGGTAACTCAGGCTATCAT | -0.303
GGAACGAGGGCAAAGTTGATAGCGTCTGTCGACG | 1.32
TTACCAAGGTGAAGATCGTTGATCCCTCTGTAGA | 0.271
TATTGTAGATCAAGCAGGTTAAGAAAGCCTGAGT | 0.00937
CCTCGGAGGACAGAAGGTCAGTGCTGTCCGCTTT | 3.69

Sequence | PBM binding z-score
GCTATTAGTTGAAAGGGCAACAGAATGATTCTCG | 1.87
TAGCCTAGGTCATTGGCCAGTATACCACGCGAAC | 2.76
ACTCGGAGGACAATGGTCAGAGCTACGCCAGTGA | 0.454
TCATATAGGTAAATGCTAGGCGAAAGTCCGATCT | -0.15
CCTCAAAGTTCAACTAAGGTAACGTAAAGCACGC | 4.3
TCATATAGCTAAAGGTGAAAGTCGAACGATATGA | 1.14
TCGAGTAGGTGAGGGGCATTCAGAATGGCGTCGA | 0.716
TCATAGAGGTAATACAGGTGAAAGTCGGCATCTA | 0.233
TATATTAGTTGATTAGGGCAACCGAAACAGCGGA | 0.779
ACTAGTTGGTCAGCTGAGGTCACACGCAATTCGG | 4.17
CGAACTAGGTCAGAACAGGACAGCGAAGGATGAT | 2.08
CGTCCAAGGTCAATGCTAGGTTAGTGAAAGCATT | 2.54
AGTCAAAGTTCATTAGGTAACGTAAGATTCAGCT | 3.87
CCTAATAGTTGACCATAAGGGCAACCGAAGCTCG | 2.04
CAAACTAGTTCACAGAGGTCAAAGTCCGTGCGTA | 4.92
CCGACTGGGGCAAAAGGTTACCATAAGCCAGCCC | 3.28
TCTTGTAGATCAACAGGAGCTTAAGAAAGATCGA | -1.46
ACAGACAGGTGAGTGAATGTAACTCAGCTGGACG | -0.316
ATTATTAGTTGAGACGAGGGCAACCGATAGGTTG | 1.64
AGAATGAGGATATACGTAGATCAGGGAAGAAAGT | -0.46
